PubChem BioAssay (NCI)
Values joined by “and” are separate entries in the source; they are usually repeats but may differ in a detail not shown here. Identical values can stand only once. Compounds without any hit were thinned out: in the full panel of roughly 83,000, 20% have a hit.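 Each cell line was grown in a 96-well plate and treated with one concentration of compound for 48 hours. Values below 10 were considered active.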 Active and inactive are the calls of the source.

Each compound was assayed on UACC-62 melanoma (assay: NCI-60 one-dose screen, 48 h (100 = growth as untreated, 0 = no growth, -100 = all killed)). Settings: 10 µM unless noted.

Row | Structure (SMILES) | growth
1 | CC(=O)Oc1ccc2ccc(=O)oc2c1OC(C)=O | 24.4% [100 µM] (inactive) and -66.3% [100 µM] (active)
2 | CCCCOC(=O)C1CN2C(=NC1(C(F)(F)F)C(F)(F)F)Sc1ccccc12 (stereo not given) | 4.45% [100 µM] (active) and 54.9% [100 µM] (inactive)
3 | C=C1CC(O)C2C(=C)C(=O)OC2C2C(C)C(=O)CC12 (stereo not given) | -89.7% [100 µM] (active) and -97.7% [100 µM] (active)
4 | NC(=O)c1[nH]cnc1/N=N/SCC(N)C(=O)O (stereo not given) | 6.63% [100 µM] (active) and 4.02% [100 µM] (active)
5 | N#C/C(=C\c1ccccc1)C(=O)Nc1nnc(-c2ccccc2)o1 | 36.9% [100 µM] (inactive) and -78.4% [100 µM] (active)
6 | CCC/C(Cl)=N\OC(=O)Nc1ccc(F)cc1 | -93.4% [100 µM] (active) and -100% [100 µM] (active)
7 | O=C1NC(=S)NC1C(Cc1ccccc1)c1ccco1 (stereo not given) | 36.5% [100 µM] (inactive) and 57.6% [100 µM] (inactive)
8 | CCC1CC(C)C(O)/C=C/C=C/CC(C)OC(=O)CC(O)C(OC)C1OC1OC(C)CC(O)(C(C)=O)C1O (stereo not given) | 67.6% [100 µM] (inactive) and 33.4% [100 µM] (inactive)
9 | CCCn1c2c(c3ccccc3c1=O)C(=O)c1ccccc1-2 | 63.1% [100 µM] (inactive) and 8.48% [100 µM] (active)
10 | Nc1cc2c3c(cccc3c1)C(=O)N(c1ccc(OCCN3CCCCC3)cc1)C2=O | -67.3% [100 µM] (active) and -100% [100 µM] (active)
11 | CC1(C)CCCC(C)(C2CCC3(C)C2C(O)CC2C4(C)CCC(O)C(C)(C)C4C(O)CC23C)O1 (stereo not given) | -76.6% [100 µM] (active) and -83.9% [100 µM] (active)
12 | CC(=O)c1cc2c(s1)C(=O)c1scc(C(C)=O)c1C2=O | -37.8% [100 µM] (active) and -81.8% [100 µM] (active)
13 | CC#CC#C/C=C1/C=CC2(CCCCO2)O1 (stereo not given) | 63.2% [100 µM] (inactive) and 4.56% [100 µM] (active)
14 | CC(=O)O[C@@H]1C[C@@]2(C)[C@@H]3CC=C4[C@@H](C[C@H](O)C(=O)C4(C)C)[C@]3(C)C(=O)C[C@]2(C)[C@H]1[C@@](C)(O)C(=O)/C=C/C(C)(C)OC(C)=O | -64.4% [100 µM] (active) and -99.7% [100 µM] (active)
15 | COc1cc([N+](=O)[O-])c(OC)c2c(Nc3ccc(S(=O)(=O)O)c4cc(S(=O)(=O)O)cc(S(=O)(=O)O)c34)cc(C)nc12 | -91% [100 µM] (active) and -100% [100 µM] (active)
16 | C=C1C(=O)OC2C1CC(O)/C(C)=C\CCC1(C)OC21 (stereo not given) | 68.9% [100 µM] (inactive) and -86% [100 µM] (active)
17 | Cc1ccnc2[nH]c(-c3ccc(F)cc3)cc(=O)c12 | -5.39% [100 µM] (active) and -36.2% [100 µM] (active)
18 | CC(C)=CCC/C(C)=C/CC/C(C)=C/CSc1ccc(Cl)cc1C(=O)O | -72.3% [100 µM] (active) and 10.4% [100 µM] (inactive)
19 | COc1cc2c(cc1-c1coc3cc(OCC=C(C)C)ccc3c1=O)OCO2 | 0.442% [100 µM] (active) and 1.53% [100 µM] (active)
20 | O=C(CCc1ccccc1)On1c(-c2ccccc2)nc2ccccc2c1=S | -68.8% [100 µM] (active) and -83.7% [100 µM] (active)

Row | Structure (SMILES) | growth
21 | COc1cc2c(cc1O)Cc1c-2[n+](C)cc2cc(OC)c(OC)cc12 | 12.4% [100 µM] (inactive) and -100% [100 µM] (active)
22 | NNC1=N/C(=C\c2ccco2)C(Cl)=N1 | 10.8% [100 µM] (inactive) and -100% [100 µM] (active)
23 | Cc1c2c(c(O)c3c(O)cccc13)C(=O)C1(O)C(O)=C(C(=O)NCNc3ccc(C(N)=O)cn3)C(=O)C(N(C)C)C1C2 (stereo not given) | -54.4% [100 µM] (active) and -74.8% [100 µM] (active)
24 | CC12NC(=C(C#N)C#N)C(C#N)=C3NC(N)=C(C#N)C(=C31)Oc1ccccc12 (stereo not given) | 7.06% [100 µM] (active) and -61.2% [100 µM] (active)
25 | CC(C)(C)N/N=C(\C(=O)Nc1ccc([N+](=O)[O-])cc1[N+](=O)[O-])c1nc2ccc([N+](=O)[O-])cc2[nH]c1=O | 54.2% [100 µM] (inactive) and 17.5% [100 µM] (inactive)
26 | CCOC(=O)CCCOc1cc(-c2ccccc2F)nc2cc3c(cc12)OCO3 | 31.5% [100 µM] (inactive) and -31.4% [100 µM] (active)
27 | CC(=O)Nc1c(C)cc2c(nc3n2CCC3OC(C)=O)c1[N+](=O)[O-] (stereo not given) | 134% [100 µM] (inactive) and 108% [100 µM] (inactive)
28 | CC(=O)c1cc2c(s1)C(=O)c1ccsc1C2=O | -54.1% [100 µM] (active) and -98.1% [100 µM] (active)
29 | O=C(O)c1cnccc1-c1cc(=O)[nH]n1-c1ccccc1 | 17.3% [100 µM] (inactive) and 7.35% [100 µM] (active)
30 | Cc1ccc(/C=N/Nc2ccc3ccccc3n2)s1 | 11.2% [100 µM] (inactive) and -100% [100 µM] (active)
31 | COC(=O)c1ccc(CCc2cc(O)c(Br)cc2O)cc1 | -96.8% [100 µM] (active) and -100% [100 µM] (active)
32 | CC(=O)NC(CS/N=N/c1nc[nH]c1C(N)=O)C(=O)O (stereo not given) | -5.07% [100 µM] (active) and 0.469% [100 µM] (active)
33 | O=C1N(c2ccccc2)N=C2c3ccncc3C3=NN(c4ccccc4)C(=O)C123 (stereo not given) | 59.9% [100 µM] (inactive) and 10.7% [100 µM] (inactive)
34 | COc1cc(Nc2ccc3c(c2)CCC3)nc(OC)n1 | 42.1% [100 µM] (inactive) and 2.26% [100 µM] (active)
35 | Nc1nc(Nc2cc(F)c(Cl)c(F)c2)cc(=O)[nH]1 | 85.2% [100 µM] (inactive) and -90.5% [100 µM] (active)
36 | O=C1C=C(Nc2ccc(S(=O)(=O)Nc3nccs3)cc2)c2ccccc2C1=O | -46.1% [100 µM] (active) and -88.9% [100 µM] (active)
37 | CC(C)(C)c1cc(C2COC(=O)COCC(=O)OCCOCCOCCO2)cc(C(C)(C)C)c1O (stereo not given) | -51.5% [100 µM] (active) and -100% [100 µM] (active)
38 | N#Cc1cnn2c1n[n+]([O-])c1ccc(Cl)cc12 | -91.7% [100 µM] (active) and -100% [100 µM] (active)
39 | N#Cc1c(SCc2ccccc2)nc(-c2ccccc2)[nH]c1=S | -44.7% [100 µM] (active) and 1.92% [100 µM] (active)
40 | Cc1cc(N2CCCC2)c([N+](=O)[O-])cc1[N+](=O)[O-] | 64.5% [100 µM] (inactive) and 32.1% [100 µM] (inactive)
